BoNT-A LC inh2 = BoNT A light chain protease inhibition. inhibition, % at 10 µM. multiplex microsphere protease substrate cleavage, flow cytometry. 360,000 compounds, 0.17% hits
Anthrax LF prot = anthrax lethal factor protease inhibition | AID 588501 | multiplex microsphere protease cleavage assay, LF | 360,000 compounds, 0.12% hits | inhibition, % at 10 µM
Autofluor counter = counter-screen for toxin protease inhibitors: compound fluorescence. fluorescence intensity (concentration not given with the values). compound autofluorescence counterscreen, microsphere flow cytometry; stronger effect = higher value. 360,000 compounds, 3.1% hits. AID 624483; in the data active = fluorescence intensity above about 16000; inconclusive = no clear call, values can overlap the other calls
BoNT F protease = blocks Botulinum neurotoxin F light chain protease; Multiplex microsphere protease cleavage assay, flow cytometry; inhibition, % at 10 µM; 360,000 compounds, 0.22% hits; AID 588497; in the data active = inhibition above about 35%, passing the limit was not always enough; inconclusive = no clear call, values can overlap the other calls
Each line names hits and unclear results; the compound was inactive in the other large screens. An excerpt weighted towards active compounds, which were near 3.5% of everything screened. Cut-off read from the data, not from the text of the source, unless noted: active = inhibition above about 30%; inconclusive = no clear call, values can overlap the other calls; inactive = below that.

CC(C)N1C2OC(C3OC4C(O3)N(C(C)C)S(=O)(=O)N4C(C)C)OC2N(C(C)C)S1(=O)=O (stereo unspecified)	Autofluor counter 23341
O=C(COC(=O)Cc1c(Cl)cccc1Cl)NCc1ccccc1	none
CCN(c1ccccc1)S(=O)(=O)c1cc(OC)ccc1OC	Autofluor counter 22526
COc1cc2cc(C(c3nnnn3C3CCCC3)N3CCc4ccccc43)c(=O)[nH]c2cc1OC (stereo unspecified)	Autofluor counter 19430
COCCn1c(COc2ccc(Cl)cc2)nnc1SCC(N)=O	Autofluor counter 22516
CCCCOc1ccc(/C=C(\C#N)C(=O)NC2CC2)cc1	Anthrax LF prot inconclusive, BoNT F protease 50.5
Cc1ccc2cc(CN(CCCN3CCOCC3)C(=O)NC3CCCCC3)c(=O)[nH]c2c1C	none
CCc1nc2ccc(C(=O)NCCN3CCNC3=O)cn2c1N(CCC(C)C)CCN(C)C	none
COc1cc2nc(SCc3ccc(Cl)cc3Cl)n(Cc3cccs3)c(=N)c2cc1OC	Autofluor counter 20638
C=CCn1c(SCc2c(F)cccc2Cl)nnc1-c1ccco1	Autofluor counter 16837
CCOC(=O)N1CCN(C(=O)C2CCC(=O)N2C(C)C)CC1 (stereo unspecified)	Autofluor counter 22385
COc1ccc(/C=C(/C(=O)Nc2ccccc2C(=O)N2CCCC2)c2ccccc2)cc1	Autofluor counter 22608
COc1ccccc1C(=O)NNC(=O)CCC(=O)NCc1ccccc1	none
Cc1ccc(N(CN2CCCC2=O)C(=O)c2ccc(C)c(C)c2)cc1	BoNT-A LC inh2 inconclusive, Autofluor counter 21259
CCOc1cc2[nH]c(=O)n(CCCCC(=O)N3CCCCCC3)c(=O)c2cc1OCC	none
COCCCN1C(=O)c2ccc(C(=O)O)cc2C1=O	Autofluor counter 21024
C=C(CN(C)C)C(=O)c1ccc(OC2OC(COC(C)=O)C(OC(C)=O)C(OC(C)=O)C2OC(C)=O)cc1 (stereo unspecified)	none
COc1cccc(N2C(=O)CC(=O)NC2=O)c1	Autofluor counter 23335
COc1cccc(CNc2nc3cc(C(C)=C(C)C)sc3c(=O)n2C)c1	none
Cc1ccc(C(=O)Nc2ccc(N3CCOCC3)nc2)cc1	none
CCCCOc1ccc(C(=O)Nn2cnnc2)cc1	BoNT-A LC inh2 inconclusive, Autofluor counter 23869
CC1(c2ccccn2)Nc2ccccc2-c2nc3ccccc3n21 (stereo unspecified)	Autofluor counter 22286
COC(=O)c1ccccc1S(=O)(=O)N(CCCO)Cc1cc2c(C)ccc(C)c2[nH]c1=O	Autofluor counter 22748
CC(C)(C)NC(=O)CSc1nnc(-c2ccncc2)o1	none
N#C/C(=C\c1ccccc1)C(=O)NC1CC1	none
CCn1cc(C(=O)C(F)(F)F)c2ccccc21	Autofluor counter 22281
CC(OC(=O)c1ccc([N+](=O)[O-])s1)C(=O)NC1CCCCC1C (stereo unspecified)	none
Cn1cccc1C(=O)OCC(=O)c1cc2ccccc2o1	BoNT-A LC inh2 inconclusive, Autofluor counter 20874
COc1ccc(NC(=O)c2ccccc2SC)cc1	none
CC1CC(=O)c2cnc(Nc3cccc(C(F)(F)F)c3)nc2C1 (stereo unspecified)	none
CCCCNC(=O)CCCCCn1c(=O)[nH]c2cc(OC)c(OC)cc2c1=O	BoNT-A LC inh2 inconclusive, Autofluor counter 19264
Nn1cnc2c(ncn2C2OC(CO)C(O)C2O)c1=O (stereo unspecified)	none
CSc1ccccc1C(=O)Nc1cc(C)cc(C)c1	none
COc1ccccc1C(=O)NCC[N+](C)(C)C	none
CCOC(=O)n1c(SCC(N)=O)nc2ccccc21	none
CCc1ccc(C(=O)COc2ccc(NC(C)=O)cc2)cc1	Autofluor counter 24015
COc1nc(-c2ccc(C)cc2)ccc1-c1noc(-c2ccco2)n1	none
O=C(NC1CCCCC1)N(CCO)Cc1cc2cc3c(cc2[nH]c1=O)OCCO3	none
COc1cccc(OC)c1/C(O)=C(\C#N)c1nc2ccccc2[nH]1	none
Cc1c(C(=O)N2CCN(S(C)(=O)=O)CC2)oc2ccccc12	Autofluor counter 20670
COc1ccc(-c2noc(-c3cccs3)n2)cc1OC	none
COc1cc(S(=O)(=O)N2CCN(c3ccccc3F)CC2)ccc1Cl	Autofluor counter 20773
N/C(=N\OC(=O)Cc1ccccc1)c1cccnc1	Autofluor counter 20077
COc1cc(Cl)ccc1OC1(C)CCN(Cc2ccc3ccccc3c2)C1 (stereo unspecified)	none
O=C(c1ccccc1)c1cnc(Nc2ccccc2Cl)s1	Autofluor counter 21405
COc1ccc(/C=C2\C(=O)NCC(=O)N2Cc2ccccc2)cc1	Autofluor counter inconclusive
Cc1c(NC(=O)CSc2nncc3ccccc23)c(=O)n(-c2ccccc2)n1C	BoNT-A LC inh2 inconclusive, Autofluor counter 20089
CC(Nc1ccc(Cl)c(Cl)c1)C(=O)NN (stereo unspecified)	BoNT-A LC inh2 inconclusive, BoNT F protease inconclusive
O=S(=O)(N1CCOCC1)N1CCCN(S(=O)(=O)N2CCOCC2)CC1	none
COc1ccc(-c2cnn3c(N)c(S(=O)(=O)C(C)(C)C)cnc23)cc1	BoNT-A LC inh2 inconclusive, Autofluor counter 21645
